Sm TGR inh: qHTS Assay for the Inhibitors of Schistosoma Mansoni Peroxiredoxins; Schistosoma mansoni thioredoxin glutathione reductase (TGR), Q962Y6; AID 485364, 2010; Potency, µM (doses to about 114 µM), hits mostly inhibitors; purified TGR, DTNB reduction, TNB absorbance 405 nm; actives 3% (n = 360,000); further: nearly all actives have a fitted effect of over 60% in size
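TGR 20 nM + NADPH 100 uM (dispensed conc.), cpd preinc 15 min RT; start with NADPH (500 uM addition) then DTNB (15 mM addition). Kinetic TNB absorbance, 405 nm filter. Four-parameter Hill fit across titration.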
AmpC inh detg: qHTS Inhibitors of AmpC Beta-Lactamase (assay with detergent) | P00811 | AmpC hydrolysis of nitrocefin, absorbance 480 nm, 0.01% Triton | Potency, µM (series often up to 114 µM), hits mostly inhibitors | actives 0.041% (n = 370,000); further: nearly all actives have a fitted effect of over 25% in size
Target sequence (P00811 whole entry, looked up): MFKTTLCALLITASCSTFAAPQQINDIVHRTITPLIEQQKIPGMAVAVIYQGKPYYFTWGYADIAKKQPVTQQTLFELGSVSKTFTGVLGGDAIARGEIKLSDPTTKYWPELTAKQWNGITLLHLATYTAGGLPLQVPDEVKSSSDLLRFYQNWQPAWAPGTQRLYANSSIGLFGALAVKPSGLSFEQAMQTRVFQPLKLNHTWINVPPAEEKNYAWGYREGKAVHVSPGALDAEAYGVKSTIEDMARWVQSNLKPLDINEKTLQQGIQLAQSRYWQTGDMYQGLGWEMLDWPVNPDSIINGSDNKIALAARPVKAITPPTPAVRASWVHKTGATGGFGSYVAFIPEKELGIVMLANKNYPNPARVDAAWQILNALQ
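20 mM phosphate pH 7.0 + 0.01% (detergent screen) or 0.0001% Triton X-100; 5.3 nM AmpC reagent; cpd preinc 15 min RT; nitrocefin (800 uM stock) to start; A480 q20 s × 4 min; Activity was normalised to no-enzyme and no-compound control wells.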
AmpC no deterg: qHTS Inhibitors of AmpC Beta-Lactamase (assay without detergent) | AmpC nitrocefin hydrolysis, absorbance 480 nm, 0.0001% Triton | Potency, µM (top dose mostly 57.1 µM), hits mostly inhibitors | actives 0.52% (n = 330,000) | AID 485341, 2010; further: nearly all actives have a fitted effect of over 20% in size
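20 mM phosphate pH 7.0 + 0.01% (detergent screen) or 0.0001% Triton X-100; 5.3 nM AmpC reagent; cpd preinc 15 min RT; nitrocefin (800 uM stock) to start; A480 q20 s × 4 min; Activity was normalised to no-enzyme and no-compound control wells.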
Each line names hits and unclear results; the compound was inactive in the other large screens. In the library only some 3.3% were active in any assay of this set; here they are far more common. The call rests on the fitted dose curve; in most records, active means well fitted curve in the direction sought with a large enough effect; inconclusive means small, poorly fitted or top-dose-only effect, or another doubt; inactive means no such curve, though single readings can be large; an effect the other way counts as inactive or inconclusive.

CCCCc1nc2ccccc2c(=O)n1-c1ccc(O)cc1	none
Cc1ccc2c(c1)c1c3n2CCN=C3CCC1	none
COc1cccc(-n2c(C)c3c(OC)cccc(=O)c3c2C)c1	Sm TGR inh 22µM
CCOc1cc(C(=O)Nc2ccc3oc(-c4ccc(F)cc4Cl)nc3c2)cc(OCC)c1OCC	none (no result: AmpC no deterg)
c1coc(-c2ncc[nH]2)c1	none
NC(=O)/C=C\C(=O)Nc1cccc(C(F)(F)F)c1	Sm TGR inh 3.55µM
COC(=O)/C=C1/S/C(=N/NC(=O)c2ccccc2OC)NC1=O	Sm TGR inh inconclusive
CCc1ccc(CCC(=O)Nc2sc3c(c2C#N)CCCC3)o1	AmpC no deterg inconclusive
O=C(CSc1nnc(-c2ccc(Cl)cc2)n1Cc1ccco1)c1cccs1	Sm TGR inh 28µM
Cc1ccccc1CSc1nc2c([nH]c3ccccc32)c(=O)n1-c1ccccc1	none (no result: AmpC no deterg)
CC(C)Oc1ccc(/C(O)=C2/C(=O)C(=O)N(CCN(C)C)C2c2ccco2)cc1 (stereo not drawn)	Sm TGR inh inconclusive, AmpC inh detg inconclusive
CC(C)(CO)NC(=S)NCc1ccco1	Sm TGR inh 25.1µM
CCC1CCc2nc3sc(C(=O)Nc4ccc(C)cc4C)c(N)c3cc2C1 (stereo not drawn)	none (no result: AmpC no deterg)
O=[N+]([O-])c1cc(-c2nc(-c3ccco3)no2)ccc1NCc1ccccc1	Sm TGR inh 35µM (no result: AmpC no deterg)
O=[N+]([O-])c1cnc(Sc2ccncn2)s1	Sm TGR inh 0.316µM, AmpC inh detg inconclusive
O=C1c2ccccc2C(O)N1c1ccc(Cl)cc1 (stereo not drawn)	AmpC inh detg inconclusive
O=C(NCC(c1ccco1)N1CCc2ccccc2C1)c1cccc([N+](=O)[O-])c1 (stereo not drawn)	Sm TGR inh 40µM, AmpC inh detg inconclusive
O=C1CC(Nc2ccc(N3CCOCC3)cc2)C(=O)N1CCc1ccccc1 (stereo not drawn)	none
S=C(NCc1ccco1)Nc1cccc(Cl)c1Cl	Sm TGR inh 7.94µM
CCOc1ccc(CCNC(=O)CN2C(=O)COc3ccc(S(=O)(=O)N4CCC(C)CC4)cc32)cc1	none (no result: AmpC no deterg)
CCCCOc1cccc(C(=O)N(Cc2sccc2C)C2CCS(=O)(=O)C2)c1 (stereo not drawn)	none (no result: AmpC no deterg)
COc1cccc(CNC(=O)CCC2CCCN(C3CCOCC3)C2)c1 (stereo not drawn)	Sm TGR inh 4.5µM
CCOC(=O)c1sc(=S)n(C)c1NC(=O)c1ccccc1	none
COc1ccccc1-c1ccc(SCC(=O)NCCc2ccccc2)nn1	AmpC inh detg inconclusive
O=S(=O)(c1ccccc1)c1nc(-c2ccco2)oc1NCc1cccnc1	Sm TGR inh 25µM
COc1ccc(-c2nc3ccccc3nc2-c2ccc(OC)cc2)cc1	AmpC inh detg inconclusive
O=C(CSc1ccc(-c2ccco2)nn1)N1CCCC1	Sm TGR inh 18µM
Cc1ccccc1CN1C(=O)c2ccccc2Sc2ccc(C(=O)NC3CCCCC3)cc21	none (no result: AmpC no deterg)
Cc1ccccc1C(=O)NC1(C(F)(F)F)N=C(c2ccccc2)N(C2CCCCC2)C1=O (stereo not drawn)	none (no result: AmpC no deterg)
Cc1ccccc1C(=O)Nc1nnc(S(=O)(=O)N2CCCc3ccccc32)s1	none (no result: AmpC no deterg)
COc1ccc(-c2nc(CSc3nncn4c3cc3sccc34)c(C)o2)cc1OC	none (no result: AmpC no deterg)
Cc1cc(N2CCN(C(=O)c3ccco3)CC2)nc(-c2ccccc2)n1	Sm TGR inh 45µM
CCOc1ccc(NC(=O)c2oc3ccccc3c2NC(=O)c2ccc(OC)cc2OC)cc1	none (no result: AmpC no deterg)
Nc1ccc(Oc2ncccn2)cc1	Sm TGR inh 35.5µM
Cc1ccc(CSc2sc(C(=O)c3ccccc3)c(N)c2C#N)cc1	AmpC no deterg 10µM
COc1ccc(Nc2cc(C)c3cc(NC(=O)COc4cccc(C)c4)ccc3n2)cc1	none (no result: AmpC no deterg)
COc1cc(C)c(C(=O)Oc2cc(C)c(C(=O)O)c(O)c2)c(O)c1	none
CCCCN(C)S(=O)(=O)c1cc(-c2cc(C)no2)ccc1C	none (no result: AmpC no deterg)
CCOC(=O)c1cc(-c2ccccc2)n(CCC(=O)NCCc2ccccc2)c1C	none (no result: AmpC no deterg)
CCC(=O)N1c2nc(-c3ccco3)nn2C2(CCCCC2)[C@@H]2CCCC[C@@H]21	Sm TGR inh 40µM (no result: AmpC no deterg)
c1ccc(-c2nn3c(-c4ccco4)nnc3s2)nc1	Sm TGR inh 25µM
O=C(O)CCc1ccc(-c2ccc(F)cc2)n1Cc1ccco1	Sm TGR inh 50µM, AmpC inh detg inconclusive
CS(=O)(=O)c1ccc(C(=O)Nc2ccccc2Cl)cc1	none
O=C(CSc1nnc(-c2ccncc2)n1Cc1ccco1)Nc1ccccc1Cl	none
CCCC(=O)N(Cc1cc(=O)[nH]c2ccccc12)c1ccc(C)cc1C	none
CCc1ccc(-n2nc(C)c3c(C)cc(=O)n(CC(=O)NCc4ccc(C)cc4)c32)cc1	none (no result: AmpC no deterg)
Cc1cccc(CC2CC(=O)N(c3ncccn3)C2=O)c1 (stereo not drawn)	AmpC inh detg inconclusive
C=CCNc1oc(-c2cccs2)nc1S(=O)(=O)c1ccccc1	none
Cn1c(=O)c(=O)n(C)c2cc(N3CCOCC3)c(NS(=O)(=O)c3ccc(Br)cc3)cc21	Sm TGR inh 25µM
CC(CNC(=O)CN1C(=O)COc2ccc(S(=O)(=O)N3CCCCCC3)cc21)c1ccccc1 (stereo not drawn)	none (no result: AmpC no deterg)
CC(C)C[C@H]1C(=O)N2CCC[C@H]2[C@]2(O)O[C@](NC(=O)[C@@H]3C=C4c5cccc6[nH]cc(c56)C[C@H]4N(C)C3)(C(C)C)C(=O)N12	Sm TGR inh 5.6µM
CCN(CC)CCCNC(=O)c1ccc2nc(CCc3ccccc3)oc2c1	none (no result: AmpC no deterg)
O=C(CN(Cc1ccc(Br)cc1)S(=O)(=O)c1ccccc1)NCc1cccnc1	none
Cc1ccccc1Nc1c(-c2ccc(N3CCOCC3)cc2)nc2ccc(Cl)cn12	none (no result: AmpC no deterg)
Cc1ccc(S(=O)(=O)N2CCCN(C(C)c3nc4ccccc4c(=O)[nH]3)CC2)cc1 (stereo not drawn)	Sm TGR inh inconclusive
CCOC(=O)COn1c(=O)c(-c2ccco2)[n+]([O-])c2ccccc21	none
O=C(CN1CCCN(Cc2ccccc2F)S1(=O)=O)Nc1ccc(F)c(Cl)c1	none (no result: AmpC no deterg)
Nc1nc(-c2ccco2)cs1	Sm TGR inh inconclusive, AmpC inh detg inconclusive
COc1ccc(-c2n[nH]c(=S)n2C2CCCCC2)cc1	Sm TGR inh 89.1µM
O=C(CSc1ncccn1)N1CCc2ccccc2C1	none
O=[N+]([O-])c1ccc(Sc2ncccn2)c([N+](=O)[O-])c1	Sm TGR inh 10µM
O=C(c1ccccc1)N1c2nc(-c3ccco3)nn2C2(CCCCC2)[C@@H]2CCCC[C@@H]21	Sm TGR inh inconclusive (no result: AmpC no deterg)
